MazF activator – MazEF (E. coli) toxin RNase activation | AID 504720 | activation, % at 20 µM | 350,000 tested, 0.32% active | FAM/BHQ RNA-DNA oligo cleavage fluorescence, 5 h; in the data active = activation above about 50%
Target sequence (P0AE70 whole entry, looked up): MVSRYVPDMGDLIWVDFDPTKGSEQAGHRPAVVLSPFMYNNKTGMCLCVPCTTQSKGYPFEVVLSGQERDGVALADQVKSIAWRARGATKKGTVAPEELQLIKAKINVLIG
Vc quorum ag – quorum light induction in luxS cqsA deficient V. cholerae | V. cholerae BH1578 lux reporter, luminescence, 6 h | activation, % at 18.7 µM | 350,000 tested, 0.16% active | AID 588436; in the data active = activation mostly above about 9.7%, no sharp cut-off; inconclusive = no clear call, values can overlap the other calls; inactive = mostly below about 3.7%
BoNT F protease – inhibitors of Botulinum neurotoxin F light chain protease. inhibition, % at 10 µM. Multiplex microsphere protease cleavage assay, flow cytometry. 360,000 tested, 0.22% active. AID 588497; in the data active = inhibition above about 35%, passing the limit was not always enough; inconclusive = no clear call, values can overlap the other calls; note: plate controls were buffer without enzyme for full effect and enzyme alone for no effect
Autofluor counter – flagged as autofluorescent in microsphere protease counterscreen. compound autofluorescence counterscreen, microsphere flow cytometry; active compounds read high. fluorescence intensity (concentration not given with the values). 360,000 tested, 3.1% active; in the data active = fluorescence intensity above about 16000; inconclusive = no clear call, values can overlap the other calls
BoNT-A LC inh2 – BoNT A light chain protease inhibition. multiplex microsphere protease substrate cleavage, flow cytometry. inhibition, % at 10 µM. 360,000 tested, 0.17% active; note: plate controls were buffer without enzyme for full effect and enzyme alone for no effect
Anthrax LF inh2 – inhibitors of Bacillus anthracis lethal factor protease; P15917; multiplex microsphere protease cleavage assay, LF; inhibition, % at 10 µM; 360,000 tested, 0.12% active; note: plate controls were buffer without enzyme for full effect and enzyme alone for no effect
Starred values were filed as active, the others as inactive; i = inactive; ? = inconclusive; . = not tested or not shown. Sampled rows, rich in hits. Any-hit rate of the full collection: about 3.9%. Cut-off read from the data, not from the text of the source, unless noted: active = inhibition above about 30%; inconclusive = no clear call, values can overlap the other calls; inactive = below that.

SMILES	MazF activator	Vc quorum ag	BoNT F protease	Autofluor counter	BoNT-A LC inh2	Anthrax LF inh2
CCOC(=O)c1c(-c2ccccc2)csc1NC(=S)N(CC)CC	-4	0	-4	2591	0	0
COc1cccc(-n2ccn(CC(=O)NCCc3ccccc3)c(=O)c2=O)c1	4	0	10	4380	-1	-2
CCOC(=O)C1(C)CCN1C(=O)c1cccc(Cl)c1 (centres undefined)	.	i	-5	3918	-1	12
Cc1c(Cl)ccc2c1NC(=O)[C@]21N[C@@H](Cc2ccccc2)[C@H]2C(=O)N(c3ccc(F)cc3)C(=O)[C@H]21	-11	i	-1	23930*	?	-2
O=C(CN1CCOCC1)Nc1c(C(=O)C2CC2)oc2ccccc12	7	0	1	2057	0	0
O=C(NCc1ccccc1Cl)C1CCCN1S(=O)(=O)c1ccccc1F (centres undefined)	-39	0	7	4411	1	-1
CCCCOc1ncnc2c1[nH]c1ccc(OC)cc12	0	.	.	.	.	.
Oc1c(C=C2N=c3ccccc3=N2)sc(=S)n1C1CCCC1	2	-2	26	2041	70*	39*
CC1(C)Cc2ccccc2-c2nnc(-c3ccccn3)n21	1	-1	-2	20079*	0	-5
CN(C)c1ncc(C(=O)O)cn1	4	-1	-3	16816*	-1	-1
CCn1c(SCC(=O)N/N=C/C=C\c2ccccc2[N+](=O)[O-])nnc1-c1ccccc1	3	-2	-2	16357*	-1	-3
FC(F)(F)c1cccc(N2CCN(Cc3cccnc3)CC2)c1	5	-3	4	16207*	1	-1
COc1ccc(CN2C(=O)CCC2(C)C(=O)NC2CCCCCC2)cc1 (centres undefined)	11	i	1	23241*	-2	-3
CCCCCCN1CCN(C2CN(C3CCCCC3)S(=O)(=O)C2)CC1 (centres undefined)	.	.	7	5989	2	6
CC(C)(C)c1ccc(C(=O)c2c[nH]c(C(=O)NCCCn3ccnc3)c2)cc1	3	i	-12	24832*	?	-1
COC(=O)C1(C(=O)OC)C/C=C\CN(S(=O)(=O)c2ccccc2[N+](=O)[O-])CC1	.	.	5	5743	0	-6
COc1ccc(CNC(=O)Cn2nc(-c3ccc4c(c3)OCCO4)ccc2=O)cc1	-9	0	-3	7997	0	-2
COc1ccc(-c2ccc(SCC(=O)NCc3ccco3)nn2)cc1	-4	0	-4	24470*	-2	-2
COc1cc(NC(=O)COC(=O)c2ccccc2SCC(=O)N2CCCC2)cc(OC)c1	1	-1	-1	5474	1	0
COc1ccc(CNC(=O)COC(=O)c2c(NC(C)=O)sc(C)c2C)cc1	-1	i	8	3984	0	1
CC(C(=O)NC1CC1)c1ncc(C(F)(F)F)cc1Cl (centres undefined)	9	i	-3	4164	-1	2
CCn1c(COc2ccc3c(c2)CCCC3)nnc1SCC(=O)Nc1nccs1	-3	0	1	20125*	0	-2
COc1ccc(N2CCN(C(=O)CN3c4cccc5cccc(c45)S3(=O)=O)CC2)cc1	-3	i	0	5276	4	0
Nc1ncnc2nc(SCC(=O)Nc3ccccc3F)[nH]c12	9	0	-6	3498	0	-10
Cn1c(=O)cc(OCCCC(=O)NCc2ccccn2)c2ccccc21	-1	0	5	?	0	?
SMILES	MazF activator	Vc quorum ag	BoNT F protease	Autofluor counter	BoNT-A LC inh2	Anthrax LF inh2
O=C(COc1ccccc1)Nc1cccc(-c2ccc(N3CCOCC3)nn2)c1	1	0	6	4146	0	-1
COc1ccc(OC)c(/C=C2\NC(=O)NC2=O)c1	0	-1	?	6990	23	131*
O=C(CN(Cc1ccco1)C(=O)c1cc(=O)[nH]c2ccccc12)Nc1ccccc1C(F)(F)F	-2	-3	0	16502*	0	-4
Cc1ccc(-c2noc(CC(=O)c3ccc([N+](=O)[O-])cc3)n2)cc1	4	-1	1	2730	0	-3
CCCCOc1ccc(C(=O)N2CCCC2)cc1	6	0	-1	16482*	?	0
CNC(=O)CSc1nnc(COc2ccc(Cl)cc2)n1CCOC	-10	0	4	22197*	2	1
Cc1ccccc1Cn1ccc(-c2ccc3c(c2)OCO3)n1	-11	i	-2	20609*	?	0
CCOc1ncccc1C(=O)OCc1c(F)cccc1Cl	-1	0	-13	3569	-2	-7
CCCCSc1nsc(NC(C)=O)n1	5	2	2	22275*	2	1
Cc1csc(NC(=O)c2ccc(Br)s2)n1	3	0	-3	5758	0	-2
Cc1c(C(=O)Oc2cc(N)n(S(C)(=O)=O)n2)cccc1[N+](=O)[O-]	74*	1	5	1969	0	0
CCOC(=O)C1C(=O)NC(N2CCOCC2)=NC1c1ccco1 (centres undefined)	6	-3	-12	3097	-1	0
O=C1CC(Nc2ccc(N3CCOCC3)cc2)C(=O)N1c1ccccc1 (centres undefined)	12	7	-4	5502	0	-11
CCOC(=O)c1nc(C)n(-c2cc(Cl)cc(Cl)c2)n1	-2	-5	6	17779*	6	-10
COc1ccc(CNC2=CC(=O)CC(C)(C)C2)cc1	9	-6	-4	24712*	-2	-1
CCOc1cc(C)nc(N2CCC(C(=O)NC3CC3)CC2)n1	-21	i	0	3012	0	-2
COc1ccc(C(=O)CSc2nc(N)nc(SC)c2C#N)cc1	-22	11	10	19201*	6	-3
O=C(CN1C(=O)c2ccccc2C1=O)OC(C(=O)c1ccc(Cl)cc1)c1ccccc1 (centres undefined)	-5	0	-6	21488*	-4	-1
COCCCNC(=O)c1ccc2c(c1)CCN2S(C)(=O)=O	9	0	3	22130*	4	2
CCSc1ccc(C(=O)Nc2ccc(Br)cn2)cc1[N+](=O)[O-]	-2	-1	12	19284*	-6	-6
Cc1cc(C(=O)Nc2cc(S(C)(=O)=O)ccc2Cl)c(C)o1	-2	i	-5	3648	0	-5
CC12CC(NC(=O)N1c1cccc(C(=O)Nc3ncn[nH]3)c1)c1ccccc1O2 (centres undefined)	59*	-2	11	3858	1	1
O=C(NC1CCCCC1)C(c1cccnc1)N(C(=O)c1csnn1)c1ccc(F)cc1 (centres undefined)	1	0	-4	4260	0	1
